# Compound activity deposited in PubChem BioAssay by The Scripps Research Institute Molecular Screening Center.
# This is a sample that favours compounds with a hit; in the whole collection about 1.1% have one here.
# GalR3 antag: antagonists of human GalR3; O60755; HEK293 GalR3-CNG cAMP membrane potential fluorescence; galR3 body fused to GalR1 C-terminus; inhibition, % at 3 µM; 0.44% of 360,000 active; AID 651719;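 active = inhibition above the screen-wide average plus 3 SD, cut at about 13% in these data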;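 also: forskolin and galanin both at EC90 stimulate the cells; cAMP rise reported by CNG channel membrane potential dye signal; 0% = forskolin plus galanin with DMSO and 100% = forskolin alone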
# Target sequence (O60755 1-299 limits assumed): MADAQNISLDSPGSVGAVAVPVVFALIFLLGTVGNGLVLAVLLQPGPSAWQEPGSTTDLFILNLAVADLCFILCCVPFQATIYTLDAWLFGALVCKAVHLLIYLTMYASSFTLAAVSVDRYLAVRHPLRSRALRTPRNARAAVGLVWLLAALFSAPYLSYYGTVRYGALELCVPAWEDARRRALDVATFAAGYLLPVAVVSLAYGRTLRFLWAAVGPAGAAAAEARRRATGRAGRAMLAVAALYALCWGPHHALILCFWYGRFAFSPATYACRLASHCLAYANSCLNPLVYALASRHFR
# SRC3 inh: human NCOA3 inhibition. Q9Y6Q9. HEK293 GAL4-SRC3 luciferase reporter, luminescence. inhibition, % at 3.6 µM. 0.17% of 360,000 active. AID 588352;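 active = inhibition above a per-campaign cutoff, the mean of all compounds plus 3 SD, cut at about 60% in these data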;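 also: 0% = DMSO-treated cells and 100% = gossypol-treated cells at 36 µM; higher means less SRC3-driven luciferase light from the GAL4 reporter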
# NCOA2 inhibitor: human SRC2 (NCOA2) inhibition; HEK293 GAL4-SRC2 luciferase reporter, luminescence; inhibition, % at 9 µM; 0.17% of 370,000 active; AID 651957;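 active = inhibition above the mean inhibition of all tested compounds plus 3 SD, set per campaign, cut at about 52% in these data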;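 also: 0% = DMSO treated cells and 100% = cells given Gossypol at 36 µM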
# NCOA1 inh: inhibitors of human steroid receptor coactivator 1 (SRC1); Q15788; HEK293 GAL4-SRC1 luciferase reporter, luminescence; inhibition, % at 3.6 µM; 0.12% of 360,000 active; AID 588354;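 active = inhibition above the campaign mean plus 3 SD, with each screening campaign given its own cutoff, cut at about 60% in these data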;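 also: 0% = DMSO treated cells and 100% = gossypol at 36 µM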
# LRH-1 inv ag: suppresses constitutive activity of human LRH-1. inhibition, % at 3.6 µM. 0.13% of 360,000 active. HEK293T StAR-luciferase reporter, LRH-1 transfected, 24 h;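 active = inhibition above the mean inhibition of all tested compounds plus 3 SD, cut at about 73% in these data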;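 also: 0% = DMSO wells and 100% = reporter-only cells lacking LRH-1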
# COUP-TFII inh: inhibitors of human COUP-TFII (NR2F2); P24468; HEK293T NGFI-A luciferase reporter, luminescence; inhibition, % at 8.6 µM; 0.7% of 370,000 active; AID 686940;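 active = inhibition above a per-plate cutoff, mean inhibition of test wells between control levels plus 3 SD, cut at about 38% in these data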;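 also: cells cotransfected with COUP-TFII expression vector driving the NGFI-A reporter; 0% = median of COUP-TF2 test wells and 100% = reporter-only cells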
# GalR3 antag conf: GalR3 (human) antagonism, confirmation. HEK293 GalR3 CNG cAMP biosensor, membrane potential fluorescence; galR3 fused to GalR1 carboxy tail; challenged with forskolin and galanin at EC90. AID 652245. shares compounds with GalR3 antag. 59% of 1,600 active. inhibition, % at 3 µM;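 active = inhibition above the primary screen's cutoff, the mean inhibition of all screened compounds plus 3 SD, cut at about 13% in these data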;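 also: 0% = forskolin plus galanin and 100% = forskolin alone with DMSO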
# CNG parental: parental cell agonism counter-screen for GalR3 antagonists | shares compounds with GalR3 antag | HEK293-CNG parental cells, cAMP membrane potential fluorescence; normalised: DMSO wells 0%, forskolin wells 100% | activation, % at 3 µM | 10% of 1,600 active; in the data active = activation above about 1.3%
# VP16 Luc counter: VP16 inhibition counter-screen for COUP-TFII; HEK293 Gal4-VP16 luciferase reporter, luminescence; 25% of 2,500 active; inhibition, % at 8.5 µM; shares compounds with COUP-TFII inh; in the data active = inhibition above about 13%
# NR2F2 inh conf: COUP-TFII (NR2F2) inhibition, confirmation assay; shares compounds with COUP-TFII inh; HEK293 NGFI-A luciferase reporter, luminescence; inhibition, % at 8.5 µM; 45% of 2,500 active; AID 687008;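 active = mean inhibition over three repeats above a set limit taken from the earlier primary screen, cut at about 38% in these data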;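 also: 100% = cells given the luciferase reporter alone without the COUP-TF2 vector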
# An asterisk follows results filed as active; x = no result given.
SMILES,GalR3 antag,SRC3 inh,NCOA2 inhibitor,NCOA1 inh,LRH-1 inv ag,COUP-TFII inh,GalR3 antag conf,CNG parental,VP16 Luc counter,NR2F2 inh conf
CCOc1ccc(-n2c(SCC(=O)Nc3ccccc3-c3ccccc3)nnc2-c2cccs2)cc1,x,x,9,x,x,-18,x,x,x,x
CC(=O)c1ccc(NC(=O)c2ccc(C)c(S(=O)(=O)N3CCOCC3)c2)cc1,-6,10,11,-5,-12,-1,x,x,x,x
CCOC(=O)c1c(O)c(Cl)c(C)[nH]c1=O,16*,2,10,-9,-4,-8,19*,0,x,x
CCOC(=O)CC[C@H]1CC[C@]2(CCCN(C(=O)C3CCCC3)C2)O1,x,x,17,x,x,-11,x,x,x,x
CCOc1ccc(-c2c[n+]3c(n2-c2ccccc2)CCCCC3)cc1,56*,38,28,24,51,56*,71*,0,6,44*
CC(C)(C)c1ccc(C(=O)Nc2ccc(CN3CCS(=O)(=O)CC3)cc2)cc1,34*,14,16,16,19,47*,103*,0,-16,32
Cc1cc(C)n(Cc2ccc(NC(=O)c3ccc(COc4ccccc4Br)cc3)cc2)n1,5,37,25,22,21,63*,x,x,-7,26
CC(C)C[C@H]1COc2ccc(Cl)cc2S(=O)(=O)N1Cc1cn(Cc2ccc(C(F)(F)F)cc2)nn1,x,x,5,x,x,0,x,x,x,x
CCCCOc1ccc(C(=O)Nc2ccc(CN3CCOCC3)cc2)cc1,-8,5,28,17,20,32,x,x,x,x
COc1ccc(CN2C(=O)c3ccnn3CC2(C)c2nnnn2-c2c(C)cccc2C)cc1 (stereo not drawn),x,x,3,x,x,6,x,x,x,x
COc1cc(-c2coc3c(C(=O)NCc4ccc(OC)c(OC)c4)cccc23)ccc1O,-6,-1,-8,-5,38,67*,x,x,0,63*
CCOC(=O)[C@@]12CCCC3=C1N(CCC3)C(=O)[C@H]2CC(=O)NCCC(C)C,x,x,5,x,x,-11,x,x,x,x
CC(Nc1ncnc2ccccc12)c1ccccc1 (stereo not drawn),96*,20,13,10,45,71*,106*,0,4,61*
CN(C(=O)c1ccc(NC(=O)Cc2cccc(NC(=O)C3CCCN(C(=O)CCc4ccccc4)C3)c2)cc1)C1CCCC1 (stereo not drawn),-4,8,-6,6,-6,23,x,x,x,x
COc1ccc(OCC(=O)Nc2ccc3c(c2)nc(CCN2CCN(c4ccccn4)CC2)n3C)cc1,-11,10,-13,5,2,26,x,x,x,x
CCn1nc(C)c(CNC(=O)c2ccc(OC3CCN(Cc4ccccn4)CC3)cc2)c1C,97*,26,8,-1,27,58*,103*,0,16*,66*
NC1=NC[C@H](Cc2ccc(O)cc2)N1CCc1cccc(F)c1,x,20,4,-5,14,-10,7,0,x,x
COc1ccc(NS(=O)(=O)c2ccc3c(c2)OCCO3)cc1OC,99*,26,39,17,66,57*,53*,0,3,40*
COC(=O)[C@]12C[C@H](CC(=O)N3CCN(C(=O)C4CC4)CC3)C(=O)N(CCc3ccc(OC)c(OC)c3)C1=C[C@H](C1CCCC1)O[C@@H]2C,x,x,2,x,x,-5,x,x,x,x
CCN(CC)S(=O)(=O)c1ccc(C(=O)Nc2ccc(Cc3ccncc3)cc2)cc1,34*,21,3,11,26,51*,76*,0,9,56*
